LAP4-GFP MLPCN – yeast TOR pathway LAP4-GFP modulation | GFP response vs DMSO, % at 10 µM | actives 0.34% (n = 320,000) | S. cerevisiae LAP4-GFP multiplex, flow cytometry GFP, 3 h; median GFP as percent of DMSO wells;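 active = GFP response vs DMSO above a set limit, about the screen mean plus 3 SD, cut at about 150% in these data; inconclusive = under 70 cell events counted for the yeast strain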
VLA-4 inh – inhibition in a human VLA-4 binding assay. P13612. VLA-4 expressing cells, ligand binding flow cytometry. inhibition, % (about 7 µM as worked out from the volumes in the protocol). actives 0.2% (n = 330,000). AID 2557; in the data active = inhibition above about 50%
Target sequence (P13612 whole entry, looked up): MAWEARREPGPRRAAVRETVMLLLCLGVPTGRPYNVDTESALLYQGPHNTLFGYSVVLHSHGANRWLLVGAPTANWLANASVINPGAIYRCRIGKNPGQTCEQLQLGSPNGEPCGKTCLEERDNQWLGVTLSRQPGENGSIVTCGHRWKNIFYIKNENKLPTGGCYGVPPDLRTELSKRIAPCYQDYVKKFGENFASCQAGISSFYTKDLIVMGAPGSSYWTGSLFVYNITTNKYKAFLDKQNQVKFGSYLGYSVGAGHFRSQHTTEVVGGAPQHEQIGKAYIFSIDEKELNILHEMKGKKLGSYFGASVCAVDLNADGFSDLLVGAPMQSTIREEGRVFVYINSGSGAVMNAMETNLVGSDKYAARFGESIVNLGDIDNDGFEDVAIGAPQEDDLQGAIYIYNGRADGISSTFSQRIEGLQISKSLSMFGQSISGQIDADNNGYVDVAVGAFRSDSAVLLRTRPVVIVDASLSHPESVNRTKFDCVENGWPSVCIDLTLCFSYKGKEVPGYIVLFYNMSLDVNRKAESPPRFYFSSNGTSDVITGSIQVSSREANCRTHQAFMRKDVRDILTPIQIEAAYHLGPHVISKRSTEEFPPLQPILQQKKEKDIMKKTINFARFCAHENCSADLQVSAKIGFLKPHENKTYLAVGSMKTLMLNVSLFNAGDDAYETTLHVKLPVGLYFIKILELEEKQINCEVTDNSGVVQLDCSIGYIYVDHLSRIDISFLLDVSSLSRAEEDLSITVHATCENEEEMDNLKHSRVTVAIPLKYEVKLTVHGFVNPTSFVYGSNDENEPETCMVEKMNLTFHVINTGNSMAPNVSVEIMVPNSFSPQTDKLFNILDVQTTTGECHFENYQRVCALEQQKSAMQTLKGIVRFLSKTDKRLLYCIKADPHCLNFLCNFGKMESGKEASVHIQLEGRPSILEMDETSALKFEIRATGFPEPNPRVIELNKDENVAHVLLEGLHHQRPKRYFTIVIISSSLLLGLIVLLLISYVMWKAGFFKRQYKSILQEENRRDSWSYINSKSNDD
CIT2-GFP yeast – yeast TOR pathway CIT2-GFP modulation; actives 0.065% (n = 320,000); GFP response vs DMSO, % at 10 µM; S. cerevisiae CIT2-GFP strain, flow cytometry, 3 h; 100 means same as DMSO wells;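 active = GFP response relative to DMSO above a set limit, near the screen mean plus 3 SD, cut at about 150% in these data; inconclusive = Fewer than 70 cells measured for a yeast strain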;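 note: ratio of well median GFP fluorescence to mean of DMSO wells on the plate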
RPL19A TOR yeast – yeast TOR pathway RPL19A-GFP modulation; S. cerevisiae RPL19A-GFP strain, flow cytometry, 3 h; hits give low values; percent response vs DMSO, % at 10 µM; actives 0.3% (n = 330,000); AID 2025;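 active = percent response vs DMSO below 50%; inconclusive = fewer than 70 events counted for the yeast strain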;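 note: median channel GFP fluorescence of the barcoded RPL19A-GFP strain; ratio of sample median GFP to plate DMSO average so 100% = DMSO; lower means less RPL19A-GFP as with rapamycin TOR inhibition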
AGP1 TOR yeast – alters AGP1-GFP fluorescence in TOR pathway yeast screen. AID 2066. S. cerevisiae AGP1-GFP multiplex flow cytometry, 3 h; GFP as percent of DMSO wells. actives 0.02% (n = 320,000). GFP response vs DMSO, % at 10 µM;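 active = GFP response relative to DMSO above a set limit, near screen average plus 3 SD, cut at about 150% in these data; inconclusive = fewer than 70 cells counted for the yeast strain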;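 note: median GFP channel fluorescence of the gated AGP1 strain per well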
MEP2-GFP yeast – alters MEP2-GFP fluorescence in TOR pathway yeast screen; S. cerevisiae MEP2-GFP strain, flow cytometry GFP, 3 h; 100% = DMSO control level; GFP response vs DMSO, % at 10 µM; actives 0.51% (n = 330,000);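 active = GFP response versus DMSO above a set limit, roughly screen mean plus 3 SD, cut at about 180% in these data; inconclusive = fewer than 70 cells counted for a yeast strain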;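 note: median GFP fluorescence of the barcode-gated MEP2-GFP cells per well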
LAP4 cherry2 – yeast LAP4-GFP modulation, second cherry pick. S. cerevisiae LAP4-GFP strain, flow cytometry GFP, 3 h. actives 20% (n = 590). GFP response vs DMSO, % at 10 µM. shares compounds with LAP4-GFP MLPCN. AID 2621;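 active = GFP signal as percent of the solvent control above about 150%, meaning raised reporter expression, limit read from the data; inconclusive = fewer than 70 cells counted in the well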;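 note: ratio of well median GFP fluorescence to plate DMSO mean so 100% = DMSO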
MEP2 cherry2 – reconfirmed MEP2-GFP TOR pathway modulator in yeast; GFP response vs DMSO, % at 10 µM; shares compounds with LAP4-GFP MLPCN; actives 10% (n = 590); S. cerevisiae MEP2-GFP strain, flow cytometry GFP, 3 h;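 active = GFP signal above 150% of the solvent control wells, that is a rise of more than half; inconclusive = fewer than 70 yeast cells counted in the well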;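 note: median channel GFP fluorescence of all gated yeast cells per well; ratio of median GFP to plate DMSO average so 100% = DMSO level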
RPL19A-GFP pick2 – yeast RPL19A-GFP TOR reporter modulation, second cherry pick; shares compounds with LAP4-GFP MLPCN; S. cerevisiae RPL19A-GFP strain, flow cytometry GFP, 3 h; hits give low values; 100% means same as DMSO wells; GFP response vs DMSO, % at 10 µM; actives 3% (n = 590); AID 2623;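 active = under 65% GFP response relative to DMSO; inconclusive = yeast strain with under 70 measured events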;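 note: median GFP channel fluorescence per well over the all cells gate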
CIT2 GFP CP2 – yeast CIT2-GFP TOR reporter modulation, second cherry pick. shares compounds with LAP4-GFP MLPCN. S. cerevisiae CIT2-GFP strain, flow cytometry GFP, 3 h; DMSO control wells read 100%. GFP response vs DMSO, % at 10 µM. actives 8% (n = 590). AID 2624;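 active = GFP response vs DMSO above about 150%, limit read from the data; inconclusive = fewer than 70 events counted for a yeast strain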;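 note: median green fluorescence per well over all gated yeast cells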
AGP1 GFP CP2 – yeast AGP1-GFP TOR reporter modulation, second cherry pick; shares compounds with LAP4-GFP MLPCN; AID 2643; S. cerevisiae AGP1-GFP strain, flow cytometry GFP, 3 h; 590 tested, under 10 active; percent response vs DMSO, % at 10 µM;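 active = over 150 percent of DMSO response; inconclusive = yeast strain measured with under 70 events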;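 note: median GFP channel fluorescence over all cells without mother daughter split; sample median GFP divided by mean DMSO control so 100% equals DMSO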
Yeast autofluor – counter-screen for compound autofluorescence in yeast s288c cells; S. cerevisiae s288c, 520 nm autofluorescence, flow cytometry, 3 h; hits give high values; zero means same as solvent-only cells; shares compounds with LAP4-GFP MLPCN; AID 2757; fluorescence change (kMESF span) at 33 µM; 610 tested, under 10 active;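 active = fluorescence span over the dose series, or activity score, above about 33, limit read from the data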
Yeast autofl DR – yeast s288c autofluorescence artifact in dose response; shares compounds with LAP4-GFP MLPCN; 110 tested, under 10 active; fluorescence change (span) at 33 µM; S. cerevisiae s288c parental, compound autofluorescence, flow cytometry, 3 h;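 active = fluorescence change span, or the activity score built from it, above 25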
TORC1 bypass gr – compounds blocking wildtype yeast growth but not TORC1 bypass cells; S. cerevisiae BY4741 spot growth rating, 48-72 h; hits give low values; AID 504456; shares compounds with LAP4-GFP MLPCN; growth rating (0-3) at 30 µM; 120 tested, under 10 active;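 active = growth rating at most 1 for wild type yeast while the TORC1 bypass strain still grows fully, rated 3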
The depositor's hits bear a star; u = inconclusive; x = no result given; [ ] = another dose, or the depositor's remark. This is a sample that favours compounds with a hit; in the whole collection about 1.1% have one here.

SMILES | LAP4-GFP MLPCN | VLA-4 inh | CIT2-GFP yeast | RPL19A TOR yeast | AGP1 TOR yeast | MEP2-GFP yeast | others
CC1(c2ccccc2)ON(c2ccccc2C(F)(F)F)C1=O (centres undefined) | 114 | 11 | 78 | 92 | 73 | 75 | LAP4 cherry2=128;MEP2 cherry2=113;RPL19A-GFP pick2=101;CIT2 GFP CP2=115;AGP1 GFP CP2=99;Yeast autofluor=0.3
COc1cccc(C2C(C(N)=O)=C(C)Nc3nc(CCCO)nn32)c1 (centres undefined) | 90 | -4 | 98 | 105 | 93 | 109
O=C(O)c1ccc2c(c1)C(=O)/C(=C/c1ccccc1)C2=O | 83 | 13 | 86 | 94 | 86 | 92 | LAP4 cherry2=88;MEP2 cherry2=94;RPL19A-GFP pick2=99;CIT2 GFP CP2=107;AGP1 GFP CP2=98;Yeast autofluor=0
COc1ccc2c(c1)S/C(=C\C(=O)c1ccncc1)N2C | 106 | -3 | 68 | 56 | 56 | 103 | LAP4 cherry2=97;MEP2 cherry2=114;RPL19A-GFP pick2=62*;CIT2 GFP CP2=100;AGP1 GFP CP2=67;Yeast autofluor=0.81
CCOC(=O)C1=C(COC(=O)CCOc2cc(C)ccc2C)NC(=O)NC1C (centres undefined) | 103 | 0 | 94 | 99 | 104 | 102
CCCCCOc1ccc(C(=O)Nc2ccc(S(=O)(=O)Nc3cc(C)on3)cc2)cc1 | 95 | 10 | 101 | 96 | 96 | 95
Cc1csc(NC(=O)c2ccc(COc3ccccc3)o2)n1 | 125 | 2 | 84 | 95 | 93 | 99
COc1ccc(S(=O)(=O)Nc2cc3c4c(c2)CCN4C(=O)CC3)cc1C | 105 | -8 | 102 | 100 | 103 | 100
O=C(OCc1c(-c2ccccc2)ncc2ccccc12)c1cccs1 | 123 | -3 | 77 | 97 | 91 | 101
Cc1ccnc(NS(=O)(=O)c2ccc(NC(=O)C34CC5CC(CC(C5)C3)C4)cc2)n1 | 96 | 11 | 100 | 96 | 108 | 103
Cc1cc(C(=O)Nc2nc(-c3ccccn3)cs2)ccc1[N+](=O)[O-] | 160* | 11 | 98 | 101 | 98 | 100 | Yeast autofluor=1.3;Yeast autofl DR=0.08;TORC1 bypass gr=3
C#CCOc1c(Br)cc(/C=C2/C(=O)ON=C2C)cc1OC | 197* | 10 | 95 | 91 | 89 | 98 | LAP4 cherry2=187*;MEP2 cherry2=136;RPL19A-GFP pick2=93;CIT2 GFP CP2=122;AGP1 GFP CP2=101;Yeast autofluor=0.51
O=C(CCN1CCOCC1)NNC(=O)Nc1cccc([N+](=O)[O-])c1 | 90 | 8 | 93 | 101 | 93 | 95
CCOc1ccccc1C(=O)Nc1ccc2nc(N3CCN(c4ncccn4)CC3)cc(C)c2c1 | 108 | 26 | 103 | 90 | 97 | 109
Nc1nc(NCC2CCCO2)nc(Nc2cccc(F)c2)c1[N+](=O)[O-] (centres undefined) | 114 | 1 | 98 | 98 | 96 | 94 | Yeast autofl DR=0.06;TORC1 bypass gr=3
Cc1cc(NC(=O)CSc2nc(-c3ccco3)cc(C(F)(F)F)n2)n(-c2ccccc2)n1 | 100 | -4 | 98 | 106 | 100 | 105
O=c1c2[nH]c3ccccc3c2ncn1CCCn1ccnc1 | 99 | -10 | 97 | 99 | 96 | 104
CC(C)c1cc(-c2cc(C(=O)Nc3ccccc3)on2)nc(NCC2CC2)n1 | 104 | -7 | 80 | 92 | 91 | 107 | LAP4 cherry2=99;MEP2 cherry2=106;RPL19A-GFP pick2=100;CIT2 GFP CP2=93;AGP1 GFP CP2=99
O=C(OCn1ncc(Br)c(Br)c1=O)c1c(F)cccc1F | 227* | 37 | 81 | 87 | 93 | 85 | Yeast autofluor=0.31;Yeast autofl DR=0.15;TORC1 bypass gr=3
COCCCNc1nc(N)c([N+](=O)[O-])c(Nc2cccc(F)c2)n1 | x | x | x | x | x | x | Yeast autofl DR=0.16;TORC1 bypass gr=3
CCCOc1ccc(C(=O)NNC(=S)NC(=O)c2ccco2)cc1 | 154* | 2 | 111 | 112 | 113 | 110 | Yeast autofluor=1.1
Nc1nc(NCCN2CCOCC2)nc(Nc2cccc(F)c2)c1[N+](=O)[O-] | x | x | x | x | x | x | Yeast autofl DR=0.31;TORC1 bypass gr=3
CN(C)CCNC(=O)C1CCN(S(=O)(=O)c2ccc3ccccc3c2)CC1 | 95 | -11 | 96 | 95 | 101 | 95
COCCNc1nc(-c2cc(C(=O)Nc3ccccc3)on2)cc(C(C)C)n1 | 133 | 13 | 62 | 88 | 70 | 92 | LAP4 cherry2=103;MEP2 cherry2=102;RPL19A-GFP pick2=98;CIT2 GFP CP2=96;AGP1 GFP CP2=101
C[C@]12C=C[C@H](O)CC1=CCC1C2CC[C@@]2(C)C1CCC21OCCO1 (some centres undefined) | 197* | 1 | 84 | 71 | 110 | 103 | LAP4 cherry2=107;MEP2 cherry2=102;RPL19A-GFP pick2=95;CIT2 GFP CP2=94;AGP1 GFP CP2=90
SMILES | LAP4-GFP MLPCN | VLA-4 inh | CIT2-GFP yeast | RPL19A TOR yeast | AGP1 TOR yeast | MEP2-GFP yeast | others
Cc1ccc(S(=O)(=O)N2CCCC2C(=O)NCc2ccncc2)cc1 (centres undefined) | 100 | -7 | 161* | 98 | 110 | 112 | LAP4 cherry2=102;MEP2 cherry2=113;RPL19A-GFP pick2=100;CIT2 GFP CP2=107;AGP1 GFP CP2=100;Yeast autofluor=0
O=C1ON=C(c2ccccc2)/C1=C/c1ccco1 | 169* | 18 | 73 | 91 | 80 | 98 | Yeast autofluor=1.9;Yeast autofl DR=0.73;TORC1 bypass gr=3
Cc1ccc(C(=O)NNC(=S)NC(=O)COc2ccccc2)cc1 | 275* | 5 | 97 | 101 | 91 | 130 | Yeast autofluor=-5.3;Yeast autofl DR=0.68;TORC1 bypass gr=3
CCCCOc1ccc(C(=O)NNC(=S)NC(=O)CC)cc1 | 299* | -11 | 77 | 89 | 95 | 117 | LAP4 cherry2=331*;MEP2 cherry2=155*;RPL19A-GFP pick2=105;CIT2 GFP CP2=167*;AGP1 GFP CP2=108;Yeast autofluor=1.4
CCc1nc2c(c(=O)[nH]1)C1(CCCC1)Cc1ccccc1-2 | 96 | 10 | 101 | 103 | 109 | 108
O=[N+]([O-])c1cc(F)c2cccnc2c1O | 185* | 6 | 103 | 93 | 115 | 114 | Yeast autofluor=0.72
CC[C@@]1(c2ccccc2OC)ON(c2ccccc2C(F)(F)F)C1=O | 116 | -1 | 88 | 93 | 73 | 80 | LAP4 cherry2=147;MEP2 cherry2=112;RPL19A-GFP pick2=101;CIT2 GFP CP2=107;AGP1 GFP CP2=104;Yeast autofluor=0.6

From PubChem BioAssay
